According to PubChem BioAssay (NCI):
This is part of a sample that, as a whole, favours compounds with a hit. Of some 83,000 tested, about 20% had one in any assay.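 Activity criterion: percent growth below 10, measured after cells in 96-well plates were exposed to a single compound concentration for 48 hours.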 A number with no mark means an inactive call. Activity calls are given as the source filed them.

How the values were obtained:
Assay in all cases: NCI-60 one-dose screen, 48 h (100 = growth as untreated, 0 = no growth, -100 = all killed)
Settings in all cases: 10 µM unless noted
[1] = system: HCT-15 colon
[2] = system: HT29 colon
[3] = system: SNB-75 CNS
[4] = system: SNB-19 CNS
[5] = system: U251 CNS
[6] = system: PC-3 prostate
[7] = system: SK-MEL-5 melanoma
[8] = system: UACC-62 melanoma
[9] = system: LOX IMVI melanoma
[10] = system: SK-MEL-28 melanoma
[11] = system: SK-MEL-2 melanoma
[12] = system: EKVX NSCLC
[13] = system: SN12C renal
[14] = system: UO-31 renal
[15] = system: TK-10 renal
[16] = system: ACHN renal
[17] = system: CAKI-1 renal
[18] = system: A498 renal
[19] = system: CCRF-CEM leukemia
[20] = system: MOLT-4 leukemia

SMILES	growth [1]	growth [2]	growth [3]	growth [4]	growth [5]	growth [6]	growth [7]	growth [8]	growth [9]	growth [10]	growth [11]	growth [12]	growth [13]	growth [14]	growth [15]	growth [16]	growth [17]	growth [18]	growth [19]	growth [20]
CCCCC(CC)COC(=O)C[N+](C)(C)CCOC(c1ccccc1)c1ccccc1 (stereo not given)	96.2%	28.3%	10.8%	40.7%	30.8%	19.5%	-79.8% (active)	-20.1% (active)	1.39% (active)	11.1%	-26.9% (active)	57.9%	43.2%	95.6%	53.7%	101%	97.4%	101%	20.4%	40.7%
Cn1ncc2c(Nc3ccc(O)cc3)nc(Cl)nc21	97%	102%	95%	106%	99.3%	119%	100%	82.6%	95.7%	114%	106%	87.8%	96.8%	84%	102%	88%	92.9%	111%	92.1%	94.2%
O=C1NC(=O)c2cc([N+](=O)[O-])cc3cccc1c23	95.2%	102%	90.2%	100%	82.3%	78.8%	101%	87%	81.5%	108%	107%	94.2%	98.1%	66.4%	107%	103%	84.8%	87.1%	89.8%	115%
CC(C)C1=NOC(=O)C1=Cc1cn(-c2ccccc2)nc1-c1cccc([N+](=O)[O-])c1	60.4%	70.5%	86.5%	74.2%	66.7%	73%	90%	83.9%	0.102% (active)	93.4%	101%	99.3%	78.3%	74.3%	89.5%	99.2%	64.6%	76.3%	2.68% (active)	3.44% (active)
CCN(CC)CCCC(C)Nc1ccnc2cc(Cl)c(SCc3ccccc3)cc12 (stereo not given)	-68.8% (active)	-56.4% (active)	-86.2% (active)	-34.9% (active)	-54.3% (active)	-7.16% (active)	-94.9% (active)	-90.8% (active)	-90.9% (active)	-82.5% (active)	-71.1% (active)	3.57% (active)	20.4%	-84.1% (active)	-30.8% (active)	-89.2% (active)	-62.2% (active)	-90.1% (active)	-25.9% (active)	-29.3% (active)
CC1Cc2c(Cl)ncnc2N(C)c2ccccc21 (stereo not given)	12.6%	-24.1% (active)	82.8%	28.4%	19.6%	16.3%	-75.1% (active)	13.5%	-43.6% (active)	20.9%	-28.2% (active)	21.7%	15.8%	10.4%	15.1%	26%	19.3%	-18.4% (active)	34.2%	8.61% (active)
CCOc1cc(NC(=O)c2ccccc2)c(OCC)cc1N	111%	121%	106%	105%	106%	104%	107%	106%	100%	118%	112%	113%	113%	102%	112%	118%	102%	113%	107%	101%
COc1cc(NCc2cn(-c3ccc(C(=O)O)cc3)nc2-c2ccc(C(=O)O)cc2)cc(OC)c1OC	106%	106%	77.8%	97.4%	92.2%	96.9%	95.2%	94.4%	95.9%	103%	102%	93.1%	94.7%	88.9%	91.6%	102%	87.9%	66%	-17.9% (active)	110%
CCOC(=O)COc1c(C)cc(SSc2cc(C)c(OCC(=O)OCC)c(C)c2)cc1C	88.8%	97.8%	87.9%	109%	75.4%	65.2%	94.6%	87.3%	103%	100%	100%	107%	102%	82.4%	87.5%	107%	106%	99.8%	82.5%	82.5%
O=C(CCCCCCSc1nc(-c2ccc(Cl)cc2)cc(-c2ccc(Cl)cc2)n1)NO	23.6%	20.4%	57.7%	37.3%	16.6%	42.8%	5.66% (active)	16.1%	2.18% (active)	57.8%	92.7%	50.9%	26.1%	8.29% (active)	30.7%	15.5%	13.4%	81.8%	5.2% (active)	11.4%
O=C(O)c1cccc(CN2CCN(c3cc4c(cc3F)c(=O)c(C(=O)O)cn4C3CC3)CC2)c1O	104%	102%	92.2%	99.2%	96.2%	93.7%	102%	102%	97.9%	106%	101%	100%	102%	81.6%	96.6%	103%	88.7%	106%	101%	105%
CC1(C)S[C@@H]2[C@H](NC(=O)[C@H](C(=O)O)c3cccs3)C(=O)N2[C@H]1C(=O)O	98.7%	102%	104%	105%	94.4%	99.2%	106%	102%	99.4%	116%	98.2%	93.1%	104%	85.6%	103%	95.2%	93.2%	118%	105%	125%
Cc1cccc(C[C@H](NC(=O)Nc2ccc(Cl)cc2F)C(=O)N[C@@H]2C(=O)N3C[C@H](O)C[C@H]3C(=O)N3CCCC[C@H]3C(=O)N[C@@H](C)C(=O)N3C[C@H](C)C[C@H]3C(=O)O[C@H]2C)c1	27.9%	-10.5% (active)	4.64% (active)	16.2%	16.4%	7.99% (active)	-70.4% (active)	-26.1% (active)	9.07% (active)	0.552% (active)	0.151% (active)	24.6%	9.57% (active)	10.3%	29.2%	8.94% (active)	8.12% (active)	-4.82% (active)	31%	14.7%
O=c1cc(-c2ccccc2)oc2c(O)c(O)ccc12	38%	77.4%	73.7%	58%	43.1%	67.4%	53.6%	72.7%	53.9%	81%	85.4%	90%	68.7%	36.2%	75.2%	40.1%	37.4%	73.1%	41.6%	55.9%
O=C(CSc1nc2ccc([N+](=O)[O-])cc2[nH]1)Nc1cccc(Cl)c1	23.3%	21.1%	23.9%	17.6%	13.6%	11.7%	0.349% (active)	8.24% (active)	27.7%	28.9%	7.44% (active)	16.7%	6.25% (active)	9.96% (active)	37.8%	22.5%	17.6%	5.48% (active)	16.4%	7.99% (active)
